Assay outcomes deposited in PubChem BioAssay by National Center for Advancing Translational Sciences (NCATS).
KCNH2 WT inh: inhibitors of human wildtype KCNH2 potassium channel; AID 720551; activity change, % at 1.84 µM; U2OS, BacMam KCNH2, thallium flux FluxOr; active compounds read low; 0.37% of 340,000 active; Q12809;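 active = maximum activity change below -70%; inconclusive = maximum activity change between -70% and -50%; inactive = maximum activity change above -50%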
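U2OS cells transduced with wild-type KCNH2 virus are loaded with FluxOr dye for 45 min, and thallium flux is measured in kinetic reads before and after stimulation buffer. Rate constants are normalized to DMSO controls.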
KinaseGlo FLuc: blocks Kinase-Glo luciferase, a counter-screen artifact; AID 1379; Kinase-Glo luciferase, ATP luminescence, 8 min; 0.28% of 200,000 active; Q27757; Potency, µM (titrated, usually from 38.3 µM), for inactives: at the highest dose activity change, negative = inhibition, most hits filed as inhibitors; active = well fitted inhibition curve with a large enough effect; inconclusive = small, poorly fitted or top-dose-only effect; also: potency is read from the fitted curve at half-maximal effect; nearly all actives have a fitted effect of over 60% in size
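Kinase-Glo luciferase light output from ATP and luciferin was measured with 10 uM ATP, within the enzyme's linear range. Buffer: 50 mM imidazole pH 7.2, 50 mM KCl, 7 mM MgCl2, 0.01% Tween 20, 0.05% BSA; luminescence read after 8 min at ambient temperature.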
KCNH2 3.1 block: KCNH2 3.1 (human) potassium channel inhibition; activity change, % (tested at about 1.8 µM); 0.95% of 340,000 active; U2OS KCNH2 3.1, thallium flux FluxOr; active compounds read low;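 active = maximum activity change below -70%; inconclusive = maximum activity change from -70% to -50%; inactive = maximum activity change above -50%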;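 also: thallium influx rate constant from kinetic fluorescence after stimulation buffer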
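Thallium flux via FluxOr fluorescence (Red40 quencher, 45 min loading) in U2OS cells virally expressing the KCNH2 3.1 isoform (1.77 x 10^8 /mL virus, overnight at 37 C). Rate constants from 2-min kinetic reads post-stimulation, normalised to positive and negative controls.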
* = called active by the depositor; ? = inconclusive; nt = no result shown; [ ] = remark or other dose. Most compounds without a hit are left out; they make up all but 1.2% or so of the library. % is scaled to controls: 0 for no effect and ±100 for the full control effect.

SMILES	KCNH2 WT inh	KinaseGlo FLuc	KCNH2 3.1 block
O=C(NCC1=C(c2ccc3ccccc3c2)C[C@@H]2CC[C@H]1N2Cc1ccco1)c1nccs1	11	nt	-38
COc1ccc(CC(C)NCCC(c2ccccc2)c2ccccc2)cc1 (stereo unspecified)	-96*	nt	-101*
N[C@H](Cc1c[nH]c2ccccc12)P(=O)(O)O	nt	1%[7.66 µM]	nt
C=C[C@@H]1CN2CC[C@H]1CC2[C@H](O)c1ccnc2ccccc12 (stereo partly specified)	nt	2%[7.66 µM]	nt
CS(=O)(=O)c1ccc(C2=C(CNC(=O)c3ccncc3)[C@H]3CC[C@@H](C2)N3Cc2ccccc2)cc1	?	nt	-91*
CS(=O)(=O)c1ccc(C2=C(CNC(=O)c3nccs3)[C@H]3CC[C@@H](C2)N3CCOc2ccccc2)cc1	?	nt	-78*
CN(C)C(=O)Oc1ccc(-c2cn3cc(Cl)ccc3n2)cc1	3	14µM*	-18
CN(C)CCCc1c[nH]c2ccccc12	nt	-7%[7.66 µM]	nt
Cc1ncoc1C(=O)NCC1=C(c2ccc(S(C)(=O)=O)cc2)C[C@@H]2CC[C@H]1N2Cc1ccco1	-6	nt	-36
O=C(CCCN1CCC2(CC1)C(=O)NCN2c1ccccc1)c1ccc(F)cc1	-38	-4%	-81*
CCN(CC)CC(=O)Nc1ccc(Cl)cc1C(=O)c1ccccc1	3	nt	13
CCOC(=O)c1cccc(C2=C(CNC(=O)c3ccc([N+](=O)[O-])cc3)[C@H]3CC[C@@H](C2)N3Cc2ccccc2)c1	-76*	nt	-113*
CN(C)C(=O)Oc1cccc(-c2cn3cc(Cl)ccc3n2)c1	-3	-7%	-18
O=C(CN1CCCCC1)NCC(=O)Nc1ccc(Br)cc1C(=O)c1ccccc1	-36	-2%	-78*
O=C(COc1ccccc1)Nc1ccc(Cl)cc1C(=O)c1ccccc1	-3	-1%	-6
CCCCC/C=C\C/C=C\C/C=C\C/C=C\CCCC(=O)NCCCl	nt	-4%[39.9 µM]	nt
Cc1ccsc1C(=O)C1CCCN(Cc2ccc(-n3cccn3)cc2)C1 (stereo unspecified)	39	-5%	-72*
O=C(CN1CCN(CCO)CC1)Nc1ccc(Cl)cc1C(=O)c1ccccc1	-23	-1%	-87*
O=C(NCC1=C(c2cccc3ccccc23)C[C@@H]2CC[C@H]1N2Cc1ccco1)c1ccncc1	11	nt	-4
CCOC(=O)c1ncc2[nH]c3ccc(OCc4ccccc4)cc3c2c1COC	nt	-2%[39.9 µM]	nt
Cc1ccc(C2(c3ccc(C)c(O)c3C)CCN(C)CC2)c(C)c1O	nt	1%[7.66 µM]	nt
CN[C@@H]1C[C@H](c2ccc(Cl)c(Cl)c2)c2ccccc21	nt	0%	nt
O=C(O)[C@H]1C2c3ccccc3C(c3ccccc32)[C@@H]1C(=O)NCC1CC1	nt	-2%[7.66 µM]	nt
C=CCn1c(O)c(C(C)=NCCN2CCOCC2)c(=O)[nH]c1=O	1	0%	32
CN(C)[C@@H]1C(=O)C(C(N)=O)=C(O)[C@]2(O)C(=O)C3=C(O)c4c(O)cccc4[C@](C)(O)[C@H]3C[C@@H]12	nt	-7%[7.66 µM]	nt
SMILES	KCNH2 WT inh	KinaseGlo FLuc	KCNH2 3.1 block
CC(=O)/C=C/c1ccccc1	6	nt	2
Clc1ccccc1CN1CCN(c2cccc3[nH]ccc23)CC1	5	nt	18
CCCCCCN1CCN(c2ccccc2Cl)CC1	-5	-2%	-79*
Cc1cccc(N2CCN(CCc3ccccc3)CC2)c1C	-48	4%	-82*
O=C(O)[C@H](Cc1cnc[nH]1)N1C(=O)c2ccccc2C1=O	nt	-1%[7.66 µM]	nt
COC(=O)C1=C(c2ccc(C(C)=O)cc2)C[C@@H]2CC[C@H]1N2C(=O)N1CCC(C)CC1	15	nt	9
COC(=O)[C@@H]1C[C@H](OC(C)=O)C(=O)[C@H]2[C@@]1(C)CC[C@H]1C(=O)O[C@H](c3ccoc3)C[C@]21C	nt	4%[39.9 µM]	nt
O=C(CNC(=O)c1ccccc1)Nc1ccc(Br)cc1C(=O)c1ccccc1	-9	3%	12
O=C1NCN(c2ccccc2)C12CCN(CCCOc1ccc(F)cc1)CC2	nt	-3%	nt
C=CCn1c(O)c(C(C)=NCCN2CCN(C(=S)NC)CC2)c(=O)[nH]c1=O	-99*	nt	-10
CC1=NN(c2ccc(S(=O)(=O)O)cc2C)C(=[OH+])[C@H]1N=Nc1cc(S(=O)(=O)O)ccc1C(=O)O.O.[Cr]	nt	-6%[7.66 µM]	nt
COc1cc(CN2C(=O)NC(=O)C3(Cc4cc(C)ccc4N(C)C3)C2=O)cc(OC)c1 (stereo unspecified)	-5	2%	-3
Cc1cc(OCC(=O)NC2CCS(=O)(=O)C2)c2c3c(c(=O)oc2c1)CCC3 (stereo unspecified)	-250*	0%	-1
Cc1ccc(S(=O)(=O)N2CC2(C)CCl)cc1 (stereo unspecified)	-4	nt	-2
O=C(O)C[SH+]CC(=O)O.O=C(O)C[SH+]CC(=O)O.[Cu]	nt	2%[7.66 µM]	nt
CCC1=C(C[C@H]2NCCc3cc(OC)c(OC)cc32)C[C@H]2c3ccccc3CCN2C1	nt	-2%[7.66 µM]	nt
CCCCNC(C)Cc1ccccc1 (stereo unspecified)	1	nt	9
NCCc1ccc(S(=O)(=O)O)cc1[N+](=O)[O-]	nt	-1%[7.66 µM]	nt
COC(=O)C1=C(c2ccc(C(C)=O)cc2)C[C@@H]2CC[C@H]1N2C(=O)N1CCC(O)(c2ccc(Cl)cc2)CC1	-115*	nt	-88*
CC(=O)[O][Hg][c]1ccccc1	nt	13µM*	nt
CCOC(=O)c1cccc(C2=C(CNC(C)=O)[C@H]3CC[C@@H](C2)N3Cc2ccccc2)c1	23	nt	-3
CS(=O)(=O)c1ccc(C2=C(CNC(=O)c3cccs3)[C@H]3CC[C@@H](C2)N3CCOc2ccccc2)cc1	-103*	nt	-94*
O=C(NCC1=C(c2cccc3ccccc23)C[C@@H]2CC[C@H]1N2Cc1ccco1)c1cccs1	?	nt	-109*
CS(=O)(=O)c1ccc(C2=C(CNC(=O)c3cccnc3)[C@H]3CC[C@@H](C2)N3Cc2ccco2)cc1	-13	nt	-23
NC[C@@H](O)CSP(=O)(O)O	nt	-3%[7.66 µM]	nt
SMILES	KCNH2 WT inh	KinaseGlo FLuc	KCNH2 3.1 block
C[C@@]12Cc3cnc(-c4ccccc4)nc3C[C@@H]1CC[C@@H]1[C@H]3CC[C@@](C)(O)[C@]3(C)CC[C@@H]12	nt	-3%[7.66 µM]	nt
C[C@@]12CC[C@H]3[C@@H](CC[C@H]4C[C@@H](O)CC[C@]43C)[C@H]1CC[C@@H]2C(=O)C[C@H](O)C(F)(F)F	nt	-5%[7.66 µM]	nt
Oc1ccc([C@H](O)C2CCCCN2)cc1O (stereo partly specified)	nt	-3%[7.66 µM]	nt
Cc1ccsc1C(=O)C1CCCN(Cc2cccc(-n3cccn3)c2)C1 (stereo unspecified)	5	2%	-20
C[C@]1(O)CC[C@H]2[C@@H]3[C@@H](O)CC4=CC(=O)CC[C@@]4(C)[C@H]3CC[C@]21C	nt	-1%[7.66 µM]	nt
CN1CCN(CC(=O)Nc2ccc(Cl)cc2C(=O)c2ccccc2)CC1	?	1%	-78*
COc1ccccc1N1CCN(CCc2ccccc2)CC1	8	nt	-7
Cc1ccc(S(=O)(=O)N2CN3CCN(C3)C2)cc1	-131*	2%	-134*
Cc1cc(OCC(=O)NCC2CCC(C(=O)O)CC2)c2c3c(c(=O)oc2c1)CCC3 (stereo unspecified)	1	nt	1
COc1ccc2c(c1)CC1(CN2C)C(=O)NC(=O)N(CCc2ccccc2)C1=O (stereo unspecified)	1	0%	-95*
